Measured values: PubChem BioAssay (NCI)
About 79,000 compounds went through this panel and 15% of them were active in at least one assay; those are over-represented in the sample as a whole. Cut-off read from the data, not from the text of the source: active = growth inhibition above about 70%; inactive = the rest.

Tests used:
[1] = NCI Yeast Anticancer Drug Screen. Data for the rad50 strain (AID 155);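 note: 0% = growth of vehicle-only cultures of the same strain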; settings: S. cerevisiae rad50 strain growth inhibition; at 50.0 µM; active compounds read high
Summary of the method: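 Growth of the mutant yeast was measured after compound exposure and referenced to vehicle-treated cultures.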

[2] = NCI Yeast Anticancer Drug Screen. Data for the mec2-1 strain (AID 157); settings: S. cerevisiae mec2-1 strain, at 50.0 µM, active compounds read high
Summary of the method: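 Readout is yeast growth inhibition, normalised to vehicle-treated controls, in the mec2-1 strain exposed to compound.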

[3] = NCI Yeast Anticancer Drug Screen. Data for the sgs1 mgt1 strain (AID 161);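 note: 0% = growth of cultures given vehicle only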; settings: S. cerevisiae sgs1 mgt1 strain, at 50.0 µM, active compounds read high
Summary of the method: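 Growth of a repair-deficient yeast mutant was monitored after compound treatment and expressed as inhibition relative to vehicle-treated cultures.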

[4] = NCI Yeast Anticancer Drug Screen. Data for the cln2 rad14 strain (AID 165);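 note: 0% = growth equal to vehicle treated cultures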; settings: S. cerevisiae cln2 rad14 strain, at 50.0 µM, active compounds read high
Summary of the method: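 Relative to vehicle controls, growth inhibition of compound-treated cln2 rad14 yeast was recorded.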

[5] = NCI Yeast Anticancer Drug Screen. Data for the bub3 strain (AID 167); settings: S. cerevisiae bub3 mutant strain, at 50.0 µM, active compounds read high
Summary of the method: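 Whole-cell yeast assay. The mutant strain was incubated with compounds, and growth inhibition was determined by comparison with vehicle-treated cells.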

[6] = NCI Yeast Anticancer Drug Screen. Data for the mlh1 rad18 strain (AID 175); settings: S. cerevisiae mlh1 rad18 strain growth inhibition; at 50.0 µM; active compounds read high
Summary of the method: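 Test agents were incubated with a yeast strain of defined genotype (DNA damage repair defect). Inhibition of growth was derived by comparison with vehicle-exposed cultures.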

Measured: growth inhibition

CCCCCc1c(-c2n[nH]c(C)c2CCCCC)n[nH]c1C
inactive: [1] 5.55% | [2] -6.05% | [3] -9.1% | [4] -7.85% | [5] -31.6% | [6] 1.8%

O=C(O)c1c(Cl)ccc(F)c1Cl
inactive: [1] 9.45% | [2] 1.2% | [3] 4.5% | [4] -11.9% | [5] 11.3% | [6] 8.35%

C[N+](C)(C)Cc1ccc2ccccc2c1CC(O)(c1ccccc1)c1ccccc1
inactive: [1] 16.6% | [2] -0.6% | [3] 19.1% | [4] 4.85% | [5] 1.95% | [6] 9.8%

O=C(O)C1=C(C(=O)Nc2ccc(NC(=O)C3=C(C(=O)O)C4C=CC3C4)cc2)C2C=CC1C2
inactive: [1] -0.75% | [2] -0.35% | [3] -6.3% | [4] -28.4% | [5] 0.25% | [6] 9.95%

O=C1CCCC2OC2[C@H]2CCCCCC[C@@H]12 (stereo not given in full)
inactive: [1] 2.5% | [2] 0.9% | [3] 4.8% | [4] 3.15% | [5] -2.35% | [6] 7.85%

CCCCN(CCCC)Cc1ccnc(C)c1O
inactive: [1] -9.3% | [2] 5.85% | [3] -8.5% | [4] 8.7% | [5] 3.75% | [6] 7.9%

O=P(O)(O)OC1OC(n2cnc3c(NCc4ccc(F)cc4)ncnc32)C(O)C1O (stereo not given)
inactive: [1] 0.3% | [2] 2.3% | [3] -13.1% | [4] -18.2% | [5] 2% | [6] -25.7%

COC(=O)c1ccccc1OC(C)=O
inactive: [1] 9.8% | [2] 11.4% | [3] -0.4% | [4] 13.8% | [5] 1.5% | [6] -10.7%

CCNC(=O)c1ccccc1C(=O)c1ccccc1
inactive: [1] -4.55% | [2] 1.2% | [3] 6.55% | [4] 12.8% | [5] -0.75% | [6] 11.5%

OCc1ccccc1O
inactive: [1] -1.7% | [2] 6.25% | [3] -6.55% | [4] 25.8% | [5] -0.7% | [6] 11.2%

O=C(CN1C(=O)c2cccc3c(Br)ccc(c23)C1=O)c1ccc(F)cc1
inactive: [1] -10.4% | [2] -14.7% | [3] 7.6% | [4] 18.7% | [5] -12% | [6] 1.3%

CC1=CC(CO)C2C(=O)NC(=O)C2C1C (stereo not given)
inactive: [1] 7.2% | [2] -6.15% | [3] -9.75% | [4] -39.5% | [5] -17.1% | [6] 7.7%

CC1(C)N=C(N)N=C(N)N1c1ccc(C(=O)c2ccccc2)cc1
inactive: [1] 2.65% | [2] -3.5% | [3] -3.3% | [4] -3.1% | [5] 13.5% | [6] 15.5%

Cc1ccc(S(=O)(=O)NCCCN(CCCNS(=O)(=O)c2ccc(C)cc2)S(=O)(=O)c2ccc(C)cc2)cc1
inactive: [1] -8.25% | [2] -10.8% | [3] -5.1% | [4] -70.5% | [5] -19.4% | [6] -12.2%

CC1(O)C(=O)N(Cc2ccccc2)c2ccccc21 (stereo not given)
inactive: [1] 25.6% | [2] -5% | [3] -5.2% | [4] -8.5% | [5] -10.4% | [6] 4.05%

CCOC(=O)C(N=Nc1ccc(C)cc1Br)C(C)=O (stereo not given)
inactive: [1] 16.2% | [2] 13.9% | [3] 24.9% | [4] 15.6% | [5] 22.4% | [6] 24.1%

CCOC(=O)[C@H](C)OC(=O)[C@@](C)(NC(=O)c1ccccc1C(=O)OC)[C@@H]1NC=C(C(=O)OC)CS1
inactive: [1] -2.15% | [2] 26.9% | [3] 11.2% | [4] 14.4% | [5] 29% | [6] 5.8%

O=C(OCCCl)OCCCl
inactive: [1] 41.5% | [2] 18.9% | [3] 22.4% | [4] -21.9% | [5] -5.3% | [6] 25%

CCc1cccc(C(C)C)c1NC(=O)C(=O)C(CC(=O)Nc1ccc(Cl)c(Cl)c1)C(=O)OC (stereo not given)
inactive: [1] -1.85% | [2] 3.6% | [3] -2.65% | [4] 15.8% | [5] 14.8% | [6] 7.7%

COC(=O)C1=C(C(=O)OC)C2C=CC1C1C(Cl)=C(Cl)C21 (stereo not given)
inactive: [1] -12% | [2] -0.95% | [3] -10.7% | [4] 21.2% | [5] 33.6% | [6] -34%
